Assay results from PubChem BioAssay (EPA / NIEHS).
Active and inactive are the calls of the source. How the source made its calls: active means hit-call score of the fitted dose curve at least 0.9, where 1 is the maximum; inactive means score below 0.9.

How the values were obtained:
[1] = ATG_E_Box_CIS: Attagene CIS-FACTORIAL HepG2 Assay for human Enhancer Box (E-box) (AID 2282936); conditions: HepG2 E-box cis-reporter transcription, actives raise or lower the signal
Method in brief: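 DMSO served as negative control and baseline for bidirectional fitting. Human hepatoma HepG2 cells, transiently transfected with cis-reporter constructs, were dosed 24 h; reporter mRNA read by RT-PCR and capillary electrophoresis.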

[2] = ATG_M_61_CIS: Attagene CIS-FACTORIAL HepG2 Assay for M61 Transcription Factor (Internal Marker) (AID 2282937); conditions: HepG2 Attagene CIS-FACTORIAL M61 internal marker reporter; actives raise or lower the signal
Method in brief: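 HepG2 cells transiently transfected with multiplexed cis-promoter reporter units reporting endogenous transcription factor activity, measured 24 h after dosing. Reporter mRNA quantified by RT-PCR and capillary electrophoresis; bidirectional fit against DMSO baseline.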

[3] = ATG_EGR_CIS: Attagene CIS-FACTORIAL HepG2 Assay for human Early Growth Response 1 (EGR1) (AID 2282938); conditions: HepG2 Attagene CIS-FACTORIAL EGR reporter mRNA; actives raise or lower the signal
Method in brief: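 HepG2 cells transiently transfected with cis-element-driven multiplexed reporter units, dosed for 24 h. EGR1-element reporter mRNA quantified by RT-PCR, 6-FAM labelling, HpaI digestion and capillary electrophoresis; bidirectional fit versus DMSO.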

[4] = ATG_M_19_CIS: Attagene CIS-FACTORIAL HepG2 Assay for M19 Transcription Factor (Internal Marker) (AID 2282939); conditions: HepG2 Attagene CIS-FACTORIAL M19 internal marker reporter; actives raise or lower the signal
Method in brief: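 Following a 24 h exposure, RNA from transfected HepG2 cells was reverse-transcribed, PCR-amplified with reporter-specific primers, end-labelled with 6-FAM and HpaI-digested before capillary separation. Values represent gain or loss versus DMSO.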

[5] = ATG_ERE_CIS: Attagene CIS-FACTORIAL HepG2 Assay for Estrogen Response Element (ERE) (AID 2282940); conditions: HepG2 ERE cis-reporter, Attagene RNA transcript; actives raise or lower the signal
Method in brief: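 HepG2, transient cis-reporter units, 24 h exposure. RNA isolated, oligo(dT) RT, reporter-specific PCR, FAM extension, HpaI cut, CE detection. Gain/loss-of-signal vs DMSO.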

[6] = ATG_Ets_CIS: Attagene CIS-FACTORIAL HepG2 Assay for human Erythroblast Transformation Specific (ETS) (AID 2282941); conditions: HepG2 ETS cis-reporter transcription, actives raise or lower the signal
Method in brief: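 HepG2 cells transfected with multiple cis-regulated reporter units measuring endogenous ETS-driven transcription, 24 h after dosing. Reporter mRNA quantified by RT-PCR with capillary electrophoresis; bidirectional fit relative to DMSO.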

[7] = target: Hepatocyte nuclear factor 3-beta (Homo sapiens) (UniProt Q9Y261); assay: ATG_FoxA2_CIS: Attagene CIS-FACTORIAL HepG2 Assay for human Forkhead box A2 (FOXA2) (AID 2282942); conditions: HepG2 cis-reporter transcription factor activity, 24 h; actives raise or lower the signal
Sequence of Hepatocyte nuclear factor 3-beta (Homo sapiens) (Q9Y261 whole entry, looked up): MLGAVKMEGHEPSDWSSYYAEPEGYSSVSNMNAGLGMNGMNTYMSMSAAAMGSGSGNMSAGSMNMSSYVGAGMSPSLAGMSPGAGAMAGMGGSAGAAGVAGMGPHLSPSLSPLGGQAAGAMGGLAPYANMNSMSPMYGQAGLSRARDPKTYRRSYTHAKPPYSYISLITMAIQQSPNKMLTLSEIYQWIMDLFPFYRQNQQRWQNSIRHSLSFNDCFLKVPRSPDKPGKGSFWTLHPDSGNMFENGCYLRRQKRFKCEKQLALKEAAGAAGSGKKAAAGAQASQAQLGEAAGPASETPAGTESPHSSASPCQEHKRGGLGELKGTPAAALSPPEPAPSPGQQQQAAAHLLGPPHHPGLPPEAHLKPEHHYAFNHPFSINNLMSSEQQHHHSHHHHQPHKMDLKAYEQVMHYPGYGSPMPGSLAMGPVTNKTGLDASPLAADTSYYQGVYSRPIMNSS
Method in brief: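 HepG2 transiently transfected with a multiplexed cis-promoter reporter library read endogenous FOXA2 activity. After 24 h compound exposure, reporter mRNA was quantified by RT-PCR, HpaI digestion and capillary electrophoresis. Bidirectional fit against DMSO.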

[8] = ATG_FoxO_CIS: Attagene CIS-FACTORIAL HepG2 Assay for human Forkhead box O (FoxO) (AID 2282943); conditions: HepG2 Attagene cis-reporter, FoxO element, mRNA; actives raise or lower the signal
Method in brief: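 Endogenous transcription factor activity read from multiplexed cis-promoter reporter transcripts in transiently transfected HepG2, 24 h after dosing. Reporter RNA measured via RT-PCR plus capillary electrophoresis of FAM-labeled products; gain or loss relative to DMSO.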

[9] = ATG_GATA_CIS: Attagene CIS-FACTORIAL HepG2 Assay for human GATA Binding Protein (AID 2282944); conditions: HepG2 GATA cis-element reporter, Attagene multiplex mRNA; actives raise or lower the signal
Method in brief: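 DMSO serves as negative control and baseline for bidirectional fitting of reporter mRNA changes. HepG2 cells bearing transiently transfected cis-promoter reporters were exposed 24 h; transcripts detected via RT-PCR and capillary electrophoresis.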

[10] = ATG_GLI_CIS: Attagene CIS-FACTORIAL HepG2 Assay for human Zinc Finger Protein GLI1 (AID 2282945); conditions: HepG2, Attagene cis-factorial reporter mRNA, GLI element; actives raise or lower the signal
Method in brief: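 Bidirectional curve fits relative to DMSO, using reporter mRNA levels from RT-PCR plus capillary electrophoresis. Cells were HepG2 transiently carrying cis-regulated reporter constructs, harvested 24 h after dosing.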

[11] = ATG_GRE_CIS: Attagene CIS-FACTORIAL HepG2 Assay for human Glucocorticoid Response Elements (GRE) (AID 2282947); conditions: HepG2 GRE cis-reporter, Attagene multiplex mRNA; actives raise or lower the signal
Method in brief: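 Assay uses human hepatoma HepG2 cells transfected with cis-promoter reporter units, exposed 24 h. mRNA from reporters detected by RT-PCR plus capillary electrophoresis; DMSO serves as negative control and baseline.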

[12] = ATG_ISRE_CIS: Attagene CIS-FACTORIAL HepG2 Assay for human Interferon Regulatory Factor 1 (IRF1) binding to an Interferon-Stimulated Response Element (ISRE) (AID 2282948); conditions: HepG2 ISRE cis-reporter (Attagene), mRNA transcription readout; actives raise or lower the signal
Method in brief: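 Transiently transfected HepG2 cells carrying cis-element reporter units, dosed 24 hours. Reporter mRNA quantified by RT-PCR, fluorescent primer extension, HpaI digestion and capillary electrophoresis. Bidirectional fitting relative to DMSO.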

[13] = ATG_M_32_CIS: Attagene CIS-FACTORIAL HepG2 Assay for M32 Transcription Factor (Internal Marker) (AID 2282949); conditions: HepG2 Attagene cis-factorial M32 reporter, mRNA; actives raise or lower the signal;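 further: background control marker of the multiplexed CIS panel rather than a real target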
Method in brief: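 Following 24 h chemical exposure of HepG2 cells transiently expressing cis-promoter reporter constructs, reporter transcript levels were determined by RT-PCR with fluorescent labelling and capillary electrophoresis, then fitted bidirectionally against DMSO.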

[14] = ATG_M_06_CIS: Attagene CIS-FACTORIAL HepG2 Assay for M06 Transcription Factor (Internal Marker) (AID 2282950); conditions: HepG2 Attagene CIS-FACTORIAL M06 internal marker reporter; actives raise or lower the signal
Method in brief: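 Fluorescence-labelled RT-PCR products from cis-promoter reporter units, cut with HpaI and resolved by capillary electrophoresis, give the signal. Cells are human HepG2, dosed for 24 h. Serves as background control, fitted relative to DMSO.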

[15] = target: Hypoxia-inducible factor 1-alpha (Homo sapiens) (UniProt Q16665); assay: ATG_HIF1a_CIS: Attagene CIS-FACTORIAL HepG2 Assay for human Hypoxia Inducible Factor 1 (HIF1A) (AID 2282951); conditions: HepG2 Attagene cis-factorial HIF1a reporter transcription; actives raise or lower the signal
Sequence of Hypoxia-inducible factor 1-alpha (Homo sapiens) (Q16665 whole entry, looked up): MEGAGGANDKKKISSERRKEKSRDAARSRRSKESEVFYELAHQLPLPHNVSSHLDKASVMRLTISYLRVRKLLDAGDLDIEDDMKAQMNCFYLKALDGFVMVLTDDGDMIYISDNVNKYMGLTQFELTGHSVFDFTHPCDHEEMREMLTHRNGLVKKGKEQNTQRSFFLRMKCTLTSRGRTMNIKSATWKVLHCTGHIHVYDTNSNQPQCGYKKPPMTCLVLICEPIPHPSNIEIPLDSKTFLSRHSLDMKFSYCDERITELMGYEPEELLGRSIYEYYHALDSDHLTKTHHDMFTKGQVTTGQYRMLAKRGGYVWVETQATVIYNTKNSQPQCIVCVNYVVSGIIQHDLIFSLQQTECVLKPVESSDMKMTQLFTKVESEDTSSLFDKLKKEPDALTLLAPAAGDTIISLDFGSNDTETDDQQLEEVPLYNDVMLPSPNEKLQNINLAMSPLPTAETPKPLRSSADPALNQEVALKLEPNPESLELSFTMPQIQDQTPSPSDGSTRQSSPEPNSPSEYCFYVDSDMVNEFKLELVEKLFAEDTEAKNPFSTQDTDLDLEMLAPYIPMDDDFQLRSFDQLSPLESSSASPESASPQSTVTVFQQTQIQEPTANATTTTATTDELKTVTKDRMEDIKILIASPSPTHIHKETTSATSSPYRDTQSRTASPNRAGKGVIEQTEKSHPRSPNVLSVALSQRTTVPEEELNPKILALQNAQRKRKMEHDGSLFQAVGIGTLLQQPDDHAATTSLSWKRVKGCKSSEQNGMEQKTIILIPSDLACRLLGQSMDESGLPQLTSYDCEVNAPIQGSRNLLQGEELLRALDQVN
Method in brief: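 HepG2 cells transiently transfected with multiple cis-regulated reporter transcription units measure endogenous transcription factor activity. After 24 h exposure, reporter mRNA is quantified by RT-PCR with 6-FAM labelling, HpaI digestion and capillary electrophoresis. Bidirectional fitting against DMSO.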

[16] = target: Hepatocyte nuclear factor 6 (Homo sapiens) (UniProt Q9UBC0); assay: ATG_HNF6_CIS: Attagene CIS-FACTORIAL HepG2 Assay for human Hepatocyte Nuclear Factor 6 (HNF6) (AID 2282952); conditions: HepG2 Attagene cis-factorial HNF6 reporter transcription; actives raise or lower the signal
Sequence of Hepatocyte nuclear factor 6 (Homo sapiens) (Q9UBC0 whole entry, looked up): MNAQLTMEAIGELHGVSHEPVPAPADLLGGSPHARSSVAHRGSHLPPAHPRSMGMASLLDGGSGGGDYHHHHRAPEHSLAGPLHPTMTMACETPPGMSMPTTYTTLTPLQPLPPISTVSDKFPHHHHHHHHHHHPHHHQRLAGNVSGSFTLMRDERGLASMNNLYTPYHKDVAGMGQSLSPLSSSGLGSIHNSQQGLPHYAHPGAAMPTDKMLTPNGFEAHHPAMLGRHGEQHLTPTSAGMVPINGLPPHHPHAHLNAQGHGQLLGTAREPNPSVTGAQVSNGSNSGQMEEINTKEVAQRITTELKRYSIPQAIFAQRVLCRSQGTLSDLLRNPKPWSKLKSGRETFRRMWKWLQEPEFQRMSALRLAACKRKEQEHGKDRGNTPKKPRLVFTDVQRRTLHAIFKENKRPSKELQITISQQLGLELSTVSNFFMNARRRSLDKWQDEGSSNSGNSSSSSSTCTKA
Method in brief: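 HepG2 cells transiently transfected with cis-element-driven multiple reporter transcription units, dosed 24 h; reporter mRNA quantified by RT-PCR, FAM primer extension, HpaI digestion and capillary electrophoresis; bidirectional fit versus DMSO baseline.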

[17] = target: Heat shock factor protein 1 (Homo sapiens) (UniProt Q00613); assay: ATG_HSE_CIS: Attagene CIS-FACTORIAL HepG2 Assay for human Heat Shock Transcription Factor 1 (HSE) (AID 2282953); conditions: HepG2 HSE cis-reporter, Attagene RNA transcription; actives raise or lower the signal
Sequence of Heat shock factor protein 1 (Homo sapiens) (Q00613 whole entry, looked up): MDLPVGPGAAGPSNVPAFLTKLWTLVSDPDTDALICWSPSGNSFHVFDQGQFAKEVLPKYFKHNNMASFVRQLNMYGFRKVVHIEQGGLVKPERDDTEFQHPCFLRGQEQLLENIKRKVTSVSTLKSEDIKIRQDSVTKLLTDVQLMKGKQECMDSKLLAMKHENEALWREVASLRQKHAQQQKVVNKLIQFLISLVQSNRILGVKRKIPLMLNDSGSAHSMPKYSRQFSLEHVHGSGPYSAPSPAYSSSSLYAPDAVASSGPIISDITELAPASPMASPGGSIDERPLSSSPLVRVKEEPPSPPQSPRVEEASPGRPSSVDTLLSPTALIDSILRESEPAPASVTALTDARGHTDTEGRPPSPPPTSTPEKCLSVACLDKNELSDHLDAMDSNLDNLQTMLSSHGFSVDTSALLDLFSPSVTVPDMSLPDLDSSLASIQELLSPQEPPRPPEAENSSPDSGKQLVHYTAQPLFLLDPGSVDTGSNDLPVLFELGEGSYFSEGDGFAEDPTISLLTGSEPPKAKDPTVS
Method in brief: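 After a 24 h incubation with test chemical, transfected HepG2 cells were harvested for RNA; reporter transcripts were measured by RT-PCR and capillary electrophoresis. Values reflect gain or loss of signal relative to DMSO.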

[18] = ATG_MRE_CIS: Attagene CIS-FACTORIAL HepG2 Assay for human Metal Responsive Element (MRE) (AID 2282954); conditions: HepG2 MRE cis-reporter transcription, Attagene multiplex; actives raise or lower the signal
Method in brief: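 After a 24 h chemical exposure, transiently transfected HepG2 cells yield RNA whose reporter sequences are amplified, FAM-labelled and sized by capillary electrophoresis. Curves are fitted bidirectionally relative to DMSO.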

[19] = ATG_PBREM_CIS: Attagene CIS-FACTORIAL HepG2 Assay for human Phenobarbital-responsive Enhancer Module (PBREM) (AID 2282955); conditions: HepG2 PBREM cis-reporter, Attagene multiplexed transcription; actives raise or lower the signal
Method in brief: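 HepG2 cells transiently transfected with multiple cis-regulated reporter units measure endogenous transcription factor activity; 24 h compound exposure. Reporter mRNA quantified by RT-PCR, fluorescent labelling, HpaI digestion and capillary electrophoresis; bidirectional fit versus DMSO.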

[20] = target: Bile acid receptor (Homo sapiens) (UniProt Q96RI1); assay: ATG_IR1_CIS: Attagene CIS-FACTORIAL HepG2 Assay for human Nuclear Receptor Subfamily 1 Group H Member 4 (NR1H4), IR1 submotif (AID 2282946); conditions: IR1 reporter transcription, actives raise or lower the signal
Sequence of Bile acid receptor (Homo sapiens) (Q96RI1 whole entry, looked up, the tested form may be a part): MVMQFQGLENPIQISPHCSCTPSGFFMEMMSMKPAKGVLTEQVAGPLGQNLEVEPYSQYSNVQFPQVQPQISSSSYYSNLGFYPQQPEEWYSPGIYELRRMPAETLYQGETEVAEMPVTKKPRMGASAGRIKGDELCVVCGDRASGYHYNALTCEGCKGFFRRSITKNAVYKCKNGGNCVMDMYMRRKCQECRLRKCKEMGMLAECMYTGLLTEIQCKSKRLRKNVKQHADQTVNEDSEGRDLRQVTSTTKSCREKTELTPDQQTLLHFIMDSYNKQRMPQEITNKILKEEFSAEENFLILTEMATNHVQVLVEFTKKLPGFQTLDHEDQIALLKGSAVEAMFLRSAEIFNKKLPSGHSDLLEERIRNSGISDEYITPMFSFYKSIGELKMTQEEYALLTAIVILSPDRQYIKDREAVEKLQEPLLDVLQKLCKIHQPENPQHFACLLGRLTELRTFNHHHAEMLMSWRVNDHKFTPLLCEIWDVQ
Method in brief: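 Cells (human HepG2) carry transiently transfected cis-promoter reporter transcription units. Compounds are incubated 24 h, total RNA is reverse-transcribed and amplified, and labelled fragments are resolved by capillary electrophoresis. Curves use DMSO as baseline.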

Measured: outcome

C=CC(C)(C)C
not listed: [20]
inactive: all other assays above

Cc1cccc(OCCOc2cccc(C)c2)c1
not listed: [20]
inactive: all other assays above

O=c1n(CCO)c(=O)n(CCO)c(=O)n1CCO
not listed: [11]
inactive: all other assays above

C(=CC=Nc1ccccc1)C=CNc1ccccc1
not listed: [11]
inactive: all other assays above

CC(=O)Oc1ccc(C)cc1
not listed: [19] | [20]
inactive: all other assays above

CC(=O)Oc1ccc(C(C)=O)cc1
not listed: [11]
inactive: all other assays above

CCN(CCO)c1cccc(C)c1
not listed: [11]
inactive: all other assays above
